Laboratory results published in the supplement of paper PMC9801561.
± gives the standard deviation of the averaged measurements.

These molecules were tested on Escherichia coli Nissle 1917 (assay: area under OmniLog respiration curve over 48 h (OmniLog units x h); higher = more growth / nutrient utilisation; extreme values may be limits of the assay). Conditions: nutrient role: C-Source, carbohydrate; incubation: 48 h, 37 °C.

SMILES | area under OmniLog respiration curve
O=C(CO)[C@@H](O[C@H]1O[C@H](CO)[C@@H](O)[C@H](O)[C@H]1O)[C@H](O)[C@H](O)CO [Turanose] | 532 ± 350
OC[C@H]1O[C@@](CO)(O[C@H]2O[C@H](CO)[C@@H](O)[C@H](O)[C@H]2O)[C@@H](O)[C@@H]1O [Sucrose] | 634 ± 420
OC[C@H]1O[C@@H](O[C@@H]2[C@@H](CO)OC(O)(CO)[C@H]2O)[C@H](O)[C@@H](O)[C@H]1O (mixture of isomers) [Lactulose] | 8170 ± 840
OCC1OC(OC2C(CO)OC(O)C(O)C2O)C(O)C(O)C1O [D-Cellobiose] | 963 ± 760
OC[C@H]1O[C@H](OC[C@H]2OC(O)[C@H](O)[C@@H](O)[C@@H]2O)[C@H](O)[C@@H](O)[C@H]1O (stereo partly drawn) [D-Melibiose] | 7880 ± 1000
